# Experimental data taken from PubChem BioAssay (Tox21).
# Activity calls are given as the source filed them. Calls follow the shape of the dose curve; as a rule, active = well fitted curve in the direction sought with a large enough effect in the repeat runs; inconclusive = weak or mixed curves; inactive = flat fitted curve, though single readings scatter.
# Experiment: qHTS assay to test for compound auto fluorescence at 460 nm (blue) in HepG2 cells (AID 720687)
# Conditions: autofluorescence 405/460 nm, 1 h; series mostly up to 91.3 µM; fluorescence, % of fluorescent control: at the top concentration
# Outline: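 Blue-channel autofluorescence (Ex/Em 405/460 nm, triamterene-equivalent) was measured after 1 hr compound exposure at 37 C, 5% CO2. Cells were HepG2, plated overnight at 37 C in MEM plus 10% FBS.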
# % is scaled to controls: 0 for no effect and ±100 for the full control effect.
SMILES,"fluorescence, % of fluorescent control",outcome
O=CCCc1ccccc1,0.0026% (inactive),
CC1=C2[C@H](/C=C(\C)C(=O)O)CC[C@@H](C)[C@H]2CC1,-0.0433% [at 95.7 µM] (inactive),
CCOc1ccc(NC(N)=O)cc1,0% (inactive),
COc1ccc2nc(NC(=O)Nc3ccccc3)sc2c1,-0.174% [at 46 µM] (inactive),
CN1C(=O)CC(c2ccccc2)C1=O (configuration not stated),-0.122% [at 46 µM] (inactive),
Cc1ccc(C(C)C)cc1O,0.234% (inactive),
Cc1c[nH]c(=S)[nH]c1=O,-0.0443% (inactive),
CCOc1ccc(OCC)c(Cl)c1,-0.0461% (inactive),
Cc1ccc([N+](=O)[O-])c(N)c1,-0.0077% (inactive),
CC(C)O,,inactive
CN1[C@@H]2CC[C@H]1CC(OC(=O)c1c[nH]c3ccccc13)C2 (some centres not stated),0.916% [at 46 µM] (inactive),
CN1CCC[C@@H]1Cc1c[nH]c2ccc(CCS(=O)(=O)c3ccccc3)cc12,0.0851% [at 46 µM] (inactive),
CC(C)=CCCC(C)CCOC=O (configuration not stated),-0.124% (inactive),
CCOC(=O)CS,0.075% [at 95.7 µM] (inactive),
Cc1cc2c(s1)Nc1ccccc1N=C2N1CCN(C)CC1,-0.0282% [at 46 µM] (inactive),
CCC(=O)c1ccc2c(c1)N(CCCN(C)C)c1ccccc1S2,0.164% [at 46 µM] (inactive),
CN(C)CCOc1ccccc1Cc1ccccc1,0.099% [at 46 µM] (inactive),
CCOc1ccc(NS(=O)(=O)c2ccc(N)cc2)nn1,-0.0341% [at 46 µM] (inactive),
Cn1cnc2c(F)c(Nc3ccc(Br)cc3Cl)c(C(=O)NOCCO)cc21,0.0464% [at 46 µM] (inactive),
CCN(CCCc1ccccc1)CCCc1ccccc1,-0.0033% [at 18.6 µM] (inactive),
CCCCCCCCCCCCOCCOS(=O)(=O)O,0.0531% (inactive),
CCNCCO,0.0415% (inactive),
O=C(CC(=O)C(F)(F)F)c1ccccc1,-0.0057% [at 95.7 µM] (inactive),
CCCCCCCOC(=O)CCC,0.0634% (inactive),
O=[N+]([O-])c1nccn1CO[C@@H](CO)[C@H](O)CO,0.76% [at 46 µM] (inactive),
CCCCNc1ccc(C(=O)OCCN(CC)CC)cc1,-0.149% [at 46 µM] (inactive),
C[C@@H]1CN(c2c(F)c(F)c3c(=O)c(C(=O)O)cn(C4CC4)c3c2F)C[C@H](C)N1,0.401% [at 46 µM] (inactive),
